Assay outcomes from PubChem BioAssay.
This is a sample that favours compounds with a hit; in the whole collection about 5.1% have one here.
CRFR2-BP antag: antagonists of CRF-BP/CRF-R2 complex, primary screen, cell-based, HEK293, calcium dye fluorescence, uHTS; CRF-induced calcium fluorescence; inhibition, % at 11.8 µM; 0.59% of 350,000 active; AID 588475, 2011;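 active = inhibition of the ligand-induced calcium signal above about 50% at the single tested concentration, limit read from the data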
MPTP inh: mitochondrial permeability transition pore inhibitors, primary screen, biochemical, isolated mouse mitochondria, absorbance; AID 602449, 2012; Ca2+ swelling absorbance, 30 min; inhibition, % at 10 µM; 1.4% of 360,000 active;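 active = inhibition of 50% or more, scaled per plate between neutral and stimulator controls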;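 also: 0% = DMSO wells given calcium and 100% = 1 mM EGTA wells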
GRIN3A LBD mod: binders of NR3A ligand-binding domain, primary screen, biophysical, differential scanning fluorimetry, uHTS | Glutamate receptor ionotropic, NMDA 3A (GRIN3A) ligand-binding domain | NR3A LBD differential scanning fluorimetry, Tm shift; 0% = protein alone, 100% = glycine-bound protein | Tm shift relative to glycine control, % at 25 µM | 2.5% of 340,000 active;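 active = melting temperature shift of at least 10% of the positive control shift, at one fixed dose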
CRFBP-R2 agonist: agonists of CRF-BP/CRF-R2 complex, primary screen, cell-based, HEK293, calcium dye fluorescence, uHTS; CRF-binding protein / CRF receptor 2 complex (human); calcium dye fluorescence (FLIPR); percent of saturating CRF peptide response; activation, % at 13.2 µM; 0.46% of 350,000 active;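 active = activation of at least 50%, plus an integration ratio under a set limit after plate pattern correction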;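 also: plate controls were neutral control wells without compound for no effect and CRF at EC100 for full effect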
TMEM16A act: TMEM16A chloride channel activators or potentiators, primary screen, cell-based, HTS; Anoctamin-1 (Mus musculus), Q8BHY3; HEK293 TMEM16A/YFP-H148Q/I152L, iodide quench fluorescence; hits give low values; B-score at 10 µM; 0.3% of 340,000 active; AID 623877, 2012;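 active = fluorescence-ratio B-score plate-corrected deviation score at least 3 library SD below zero, with starting fluorescence score within 5 deviations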;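 also: channel opened by trigger with iodide after compound preincubation; score built on the fluorescence ratio of max minus min over baseline; more negative score means more quench and so TMEM16A activation or potentiation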
TMEM16A inh: TMEM16A chloride channel inhibitors, primary screen, cell-based, HTS. Anoctamin-1 (Mus musculus), Q8BHY3. HEK293 TMEM16A/YFP iodide influx fluorescence, ionomycin. normalized B-score (activity score, 25-100; higher = stronger inhibition) at 10 µM. 1.2% of 310,000 active;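 active = ratio plate-corrected score three or more library SD toward inhibition, starting fluorescence score within five deviations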;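 also: score derived from kinetic fluorescence span divided by baseline fluorescence per well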
Rh123 counter: fluorescence retest of MPTP screen hits in isolated mitochondria, single concentration; shares compounds with MPTP inh; inhibition, % at 10 µM; AID 624504, 2012; 78% of 5,000 active; membrane potential, Rhodamine 123 fluorescence; in the data active = inhibition above about 22%;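 also: 0% = DMSO vehicle and 100% = positive control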
MPTP swell DR: mitochondrial permeability transition pore inhibitors, dose response, biochemical, absorbance, uHTS hits | shares compounds with MPTP inh | isolated mitochondria swelling | IC50, µM | 58% of 780 active; in the data active = IC50 below about 20 µM
MPTP cs DR: fluorescent counter-screen in isolated mitochondria, dose response, counter-screen for MPTP inhibitor project, biochemical, fluorescence, uHTS hits. shares compounds with MPTP inh. isolated mitochondria counterscreen, fluorescence read-out. IC50, µM. 49% of 780 active; in the data active = IC50 below about 80 µM
Numbers without * were called inactive; i = inactive; / = not tested or not shown.

SMILES	CRFR2-BP antag	MPTP inh	GRIN3A LBD mod	CRFBP-R2 agonist	TMEM16A act	TMEM16A inh	Rh123 counter	others
CCC(=Nc1cccc(C(F)(F)F)c1)c1c(O)n(C)c(=O)n(C)c1=O	-13	80*	2	-1	i	i	1	MPTP swell DR=9*;MPTP cs DR=14*
COC(=O)c1ccc(CN2CCSC2=N)cc1	-9	-2	-1	0	i	i	/
COc1c(C=C2C(=O)NC(=O)NC2=O)c(CCN(C)C(=O)c2ccccc2)cc2c1OCO2	-16	12	0	1	i	i	/
CC(=O)CC(c1ccc2c(c1)OCO2)c1c(O)c2ccccc2oc1=O (stereo unspecified)	10	-1	/	0	/	/	/
Cc1[nH]c2ccc(OC(F)(F)F)cc2c1CCNCc1ccc(Cl)cc1	-9	2	-2	4	i	i	/
CN1CCC(O)(c2ccccc2)C(C(=O)c2ccccc2)C1 (stereo unspecified)	-4	55*	-3	-2	i	i	2	MPTP swell DR=i;MPTP cs DR=>80
CN1C(=O)C(=Cc2ccccc2OCc2ccccc2Cl)C(=O)N(C)C1=O	-14	61*	-1	2	i	i	44*
CCN(CC)CCNC(=O)c1c(O)c2ccccc2n(Cc2ccccc2)c1=O	-15	-4	-1	2	i	i	/
CCN(CC)CCCNC(=O)c1c(O)c2ccccc2n(Cc2ccccc2)c1=O	-21	79*	-1	7	i	i	-7	MPTP swell DR=16*;MPTP cs DR=>80
CCOC(=O)c1c(-n2c(C)cc(/C=C3/C(=O)NC(=O)N(CC)C3=O)c2C)sc2c1CCCC2	-43	1	0	2	i	i	/
COC(=O)C1=C(c2ccc(OC)c(OC)c2)C[C@@H]2CC[C@H]1N2C(=O)NC1CCCCC1	6	1	-3	-2	i	/	/
COCCNCCOc1ccc(C(C)(C)c2ccccc2)cc1	-47	78*	-1	1	i	i	-9	MPTP swell DR=7.7*;MPTP cs DR=>80
O=C(c1ccc(Cl)cc1)C1CCCN(Cc2cccc3ncccc23)C1 (stereo unspecified)	0	97*	-2	0	i	i	72*
Cc1ccc2c(c1)C1CN(C)CCC1N2C(=O)Nc1cccc(Cl)c1 (stereo unspecified)	-71	94*	17*	12	i	i	91*
C#CCOC(=O)C1=CCCN(C)C1	3	0	4	-1	i	i	/
CC(=O)c1cn(Cc2ccccc2F)c2ccccc12	-3	73*	-1	0	i	/	70*
Cc1cccc(NC(=O)COC(=O)c2cc(C)n(C3CC3)c2C)c1	-4	-1	-1	-1	i	/	/
O=Cc1cn(Cc2ccccc2F)c2ccccc12	-26	2	-2	1	i	i	/
CCC(=O)c1ccc(OC(=O)N(C)c2ccccc2)cc1	7	-1	-1	0	i	i	/
COC(=O)C(O)(c1ccc(NC(=S)NC(=O)c2ccc(Cl)cc2Cl)c(C)c1)C(F)(F)F (stereo unspecified)	-120	86*	-2	31	i	i	86*
Cc1cc(O)c2c(c1)C(=O)C13C(=C2O)C(=O)[C@H]2[C@@H](O)[C@@H]1[C@H]1[C@H](O)[C@@H]3C(=O)C3=C(O)c4c(O)cc(C)cc4C(=O)C312 (stereo partly specified)	-3	87*	0	-2	i	i	-60
CC1(C)C(=O)CC[C@@]2(C)C1=CCC1C2CC[C@]2(C)C(=O)CCC12 (stereo partly specified)	5	59*	-1	-5	i	/	3	MPTP swell DR=6.3*;MPTP cs DR=13*
CCC(=C(c1ccc(O)cc1)c1ccc(OCCN(C)C)cc1)c1ccccc1	-6	-1	/	6	/	/	/	MPTP swell DR=i;MPTP cs DR=>80
O=C1NC(=S)NC(=O)C1=Cc1ccc2c(c1)CCN2CCCCl	3	60*	1	-3	i	i	-14
CCN(CC)C(=O)c1ccc(NC(=O)c2cn(-c3ccccc3)nc2-c2ccc(OC)cc2)cc1	-1	0	-17	1	i	i	/
SMILES	CRFR2-BP antag	MPTP inh	GRIN3A LBD mod	CRFBP-R2 agonist	TMEM16A act	TMEM16A inh	Rh123 counter	others
COC(=O)C1=C(c2ccc(Cl)c(C(F)(F)F)c2)C[C@@H]2CC[C@H]1N2C(=O)NCCOc1ccccc1Cl	1	-2	-17	4	i	/	/
COc1cc(CN=Cc2c(O)n(C(C)(C)C)c(=O)[nH]c2=O)cc(OC)c1	-21	2	0	-1	i	i	/
COC(=O)C1=C(c2ccc(OCc3ccccc3)cc2)C[C@@H]2CC[C@H]1N2C(=O)NC1CCN(Cc2ccccc2)CC1	-7	3	-5	2	i	/	/
CCN1C(=O)NC(=O)/C(=C/c2cc(C)n(-c3sc(C)c(C)c3C#N)c2C)C1=O	-51	57*	-4	8	i	i	35*
COC(=O)C1=C(c2ccc(Cl)c(C(F)(F)F)c2)C[C@@H]2CC[C@H]1N2C(=O)N1CCC(C)CC1	0	-1	6	2	i	/	/
CCOc1cc(C=C2C(=O)NC(=S)NC2=O)ccc1O	-5	0	1	-3	i	/	/
CCOc1cccc(CNCCc2c(C)[nH]c3ccc(OC(F)(F)F)cc23)c1O	-33	80*	-17	2	i	100*	79*
CC(C)n1c(O)c(C=NCc2ccccc2)c(=O)[nH]c1=S	-58	4	0	2	i	i	/
CCC(=NCCOc1ccc(Cl)cc1)c1c(O)n(C)c(=O)n(C)c1=O	-52	96*	0	6	i	i	90*
